Results published in the supplement of paper PMC10849652.
Of roughly 7,900 targets only a part is listed; those with a hit were picked by preference. About 0.6% of all pairs of compound and target were hits. Unmarked numbers belong to inactive results.

Columns and labels:
Experiment in all cases: log2 fold change, soluble protein after heating vs DMSO (PISA); higher = thermal stabilisation; K562 cells, 10 uM, 30 min; active = over 0.2 and 3.5 SD of the protein, either way, in both replicates (recomputed)
bafetinib = compound: Cc1ccc(NC(=O)c2ccc(CN3CC[C@H](N(C)C)C3)c(C(F)(F)F)c2)cc1Nc1nccc(-c2cncnc2)n1 [bafetinib]
How it was run: (§1)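 K562 cells (2×10^6 cells/mL) were treated with 10 μM compound for 30 min, and aliquots were heated for 3 min over 48°C-58°C. Pooled aliquots were extracted in PBS with 0.5% NP-40 at 4°C, and the supernatant after 21,000xg for 90 min was measured by TMTpro 16plex LC-MS/MS with channel sums equalised. Reported thermal stability, relative to control samples and from duplicates, is a log2 fold change.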

[1] = compound: Cc1cccc(CC(=O)N2CCc3c2ccc(-c2cn(C)c4ncnc(N)c24)c3F)n1
How it was run: as §1

nilotinib = compound: Cc1cn(-c2cc(NC(=O)c3ccc(C)c(Nc4nccc(-c5cccnc5)n4)c3)cc(C(F)(F)F)c2)cn1 [nilotinib]
How it was run: as §1

[2] = compound: Cc1nc(Nc2n[nH]c3c2CN(C(=O)N[C@H](CN(C)C)c2ccccc2)C3(C)C)c2sccc2n1
How it was run: as §1

dasatinib = compound: Cc1nc(Nc2ncc(C(=O)Nc3c(C)cccc3Cl)s2)cc(N2CCN(CCO)CC2)n1 [dasatinib]
How it was run: as §1

[3] = compound: Cc1ncc(-c2ccnc(Nc3ccc(S(C)(=O)=O)cc3)n2)n1C(C)C
How it was run: as §1

[4] = compound: Cn1cc(-c2ccc3c(c2)CCN3C(=O)Cc2cccc(C(F)(F)F)c2)c2c(N)ncnc21
How it was run: as §1

[5] = compound: Cn1cc(-c2ccc3nnc(C(F)(F)c4ccc5ncccc5c4)n3n2)cn1
How it was run: as §1

tipifarnib = compound: Cn1cncc1[C@@](N)(c1ccc(Cl)cc1)c1ccc2c(c1)c(-c1cccc(Cl)c1)cc(=O)n2C [tipifarnib]
How it was run: as §1

mubritinib = compound: FC(F)(F)c1ccc(/C=C/c2nc(COc3ccc(CCCCn4ccnn4)cc3)co2)cc1 [mubritinib]
How it was run: as §1

[6] = compound: NC(=O)Nc1cc(-c2cccc(F)c2)sc1C(=O)N[C@H]1CCCNC1
How it was run: as §1

[7] = compound: NC(=O)c1cnc(N[C@@H]2CCCC[C@@H]2N)nc1Nc1cccc(-n2nccn2)c1
How it was run: as §1

[8] = compound: NC1(c2ccc(-c3nc4ccn5c(=O)[nH]nc5c4cc3-c3ccccc3)cc2)CCC1
How it was run: as §1

[9] = compound: NCC(=O)Nc1ccc(-n2nc(C(F)(F)F)cc2-c2ccc3c(ccc4ccccc43)c2)cc1
How it was run: as §1

entinostat = compound: Nc1ccccc1NC(=O)c1ccc(CNC(=O)OCc2cccnc2)cc1 [entinostat]
How it was run: as §1

vorinostat = compound: O=C(CCCCCCC(=O)Nc1ccccc1)NO [vorinostat]
How it was run: as §1

citarinostat = compound: O=C(CCCCCCNC(=O)c1cnc(N(c2ccccc2)c2ccccc2Cl)nc1)NO [citarinostat]
How it was run: as §1

silmitasertib = compound: O=C(O)c1ccc2c(c1)nc(Nc1cccc(Cl)c1)c1ccncc12 [silmitasertib]
How it was run: as §1

[10] = compound: O=C1NC(=O)C(c2cnc3ccccn23)=C1c1cn2c3c(cc(F)cc13)CN(C(=O)N1CCCCC1)CC2
How it was run: as §1

[11] = compound: c1cc(OCCN2CCCCC2)cc(-c2n[nH]c3ccc(-c4nnc[nH]4)cc23)c1
How it was run: as §1

Sequence of UniProt Q8IWY9 (Q8IWY9 whole entry, looked up): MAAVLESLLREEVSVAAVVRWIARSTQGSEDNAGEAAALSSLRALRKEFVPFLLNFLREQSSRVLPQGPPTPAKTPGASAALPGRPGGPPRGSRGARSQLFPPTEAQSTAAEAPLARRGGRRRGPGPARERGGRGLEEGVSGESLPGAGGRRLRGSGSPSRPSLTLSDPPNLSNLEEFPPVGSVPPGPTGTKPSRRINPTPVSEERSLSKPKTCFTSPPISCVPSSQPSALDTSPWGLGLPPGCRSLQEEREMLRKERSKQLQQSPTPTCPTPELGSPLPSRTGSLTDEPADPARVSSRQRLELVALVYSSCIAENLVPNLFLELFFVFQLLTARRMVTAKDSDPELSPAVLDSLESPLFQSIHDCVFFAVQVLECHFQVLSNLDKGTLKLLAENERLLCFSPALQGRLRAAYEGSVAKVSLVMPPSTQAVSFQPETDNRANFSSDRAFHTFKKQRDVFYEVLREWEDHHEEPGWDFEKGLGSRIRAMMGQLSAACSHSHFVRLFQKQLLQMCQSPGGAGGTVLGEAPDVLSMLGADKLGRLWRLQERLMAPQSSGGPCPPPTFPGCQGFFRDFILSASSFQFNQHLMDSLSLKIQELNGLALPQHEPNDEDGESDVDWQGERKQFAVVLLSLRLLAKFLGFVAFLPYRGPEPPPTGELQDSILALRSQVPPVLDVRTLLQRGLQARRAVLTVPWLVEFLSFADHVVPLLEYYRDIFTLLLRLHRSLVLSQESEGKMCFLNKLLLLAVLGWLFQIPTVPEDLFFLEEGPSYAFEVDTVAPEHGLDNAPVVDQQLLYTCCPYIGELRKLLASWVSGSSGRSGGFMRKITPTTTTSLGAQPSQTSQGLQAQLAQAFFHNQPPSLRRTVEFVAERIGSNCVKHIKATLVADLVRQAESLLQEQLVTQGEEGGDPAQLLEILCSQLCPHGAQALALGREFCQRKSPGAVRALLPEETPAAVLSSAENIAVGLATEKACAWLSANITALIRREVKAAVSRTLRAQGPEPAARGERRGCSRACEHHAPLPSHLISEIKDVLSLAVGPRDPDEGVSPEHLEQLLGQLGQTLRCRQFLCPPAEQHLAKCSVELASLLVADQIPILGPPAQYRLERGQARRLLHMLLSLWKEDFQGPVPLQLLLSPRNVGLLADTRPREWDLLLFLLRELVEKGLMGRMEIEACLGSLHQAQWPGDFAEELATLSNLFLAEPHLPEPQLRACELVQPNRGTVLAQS
Sequence of UniProt P50750 (P50750 whole entry, looked up): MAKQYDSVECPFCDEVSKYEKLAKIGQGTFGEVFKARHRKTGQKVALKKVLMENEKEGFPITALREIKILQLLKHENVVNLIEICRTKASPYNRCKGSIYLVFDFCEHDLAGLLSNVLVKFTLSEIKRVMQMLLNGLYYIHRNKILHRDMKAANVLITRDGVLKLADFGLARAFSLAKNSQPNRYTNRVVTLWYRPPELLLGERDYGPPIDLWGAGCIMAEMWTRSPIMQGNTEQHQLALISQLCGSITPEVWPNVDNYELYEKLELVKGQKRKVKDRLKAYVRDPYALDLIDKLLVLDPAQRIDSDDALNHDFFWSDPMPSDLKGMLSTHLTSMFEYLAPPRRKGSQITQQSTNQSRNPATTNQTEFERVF
Sequence of UniProt Q00536 (Q00536 whole entry, looked up): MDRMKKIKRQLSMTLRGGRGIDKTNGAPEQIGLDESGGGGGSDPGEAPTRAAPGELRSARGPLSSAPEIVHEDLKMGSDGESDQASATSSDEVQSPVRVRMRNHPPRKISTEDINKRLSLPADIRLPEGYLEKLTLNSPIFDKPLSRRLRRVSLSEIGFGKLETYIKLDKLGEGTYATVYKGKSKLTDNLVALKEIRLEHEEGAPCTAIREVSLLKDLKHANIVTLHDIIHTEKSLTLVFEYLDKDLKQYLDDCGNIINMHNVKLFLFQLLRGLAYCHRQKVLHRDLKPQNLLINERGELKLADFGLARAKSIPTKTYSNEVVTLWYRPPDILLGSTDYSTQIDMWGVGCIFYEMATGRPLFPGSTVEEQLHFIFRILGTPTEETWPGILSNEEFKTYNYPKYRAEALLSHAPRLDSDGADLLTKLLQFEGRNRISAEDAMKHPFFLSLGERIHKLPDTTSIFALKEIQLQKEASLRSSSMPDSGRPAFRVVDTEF
Sequence of UniProt Q7L3B6 (Q7L3B6 whole entry, looked up): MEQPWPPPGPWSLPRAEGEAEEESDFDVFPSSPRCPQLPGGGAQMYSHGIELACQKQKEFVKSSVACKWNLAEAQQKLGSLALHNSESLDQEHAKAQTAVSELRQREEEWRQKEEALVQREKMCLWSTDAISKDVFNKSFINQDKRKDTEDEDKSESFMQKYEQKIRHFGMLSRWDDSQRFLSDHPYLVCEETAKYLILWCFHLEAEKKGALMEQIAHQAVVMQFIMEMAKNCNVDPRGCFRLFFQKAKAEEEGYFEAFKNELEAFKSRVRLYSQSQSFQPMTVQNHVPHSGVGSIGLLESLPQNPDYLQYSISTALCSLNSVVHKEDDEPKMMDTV
Sequence of UniProt P21127 (P21127 whole entry, looked up): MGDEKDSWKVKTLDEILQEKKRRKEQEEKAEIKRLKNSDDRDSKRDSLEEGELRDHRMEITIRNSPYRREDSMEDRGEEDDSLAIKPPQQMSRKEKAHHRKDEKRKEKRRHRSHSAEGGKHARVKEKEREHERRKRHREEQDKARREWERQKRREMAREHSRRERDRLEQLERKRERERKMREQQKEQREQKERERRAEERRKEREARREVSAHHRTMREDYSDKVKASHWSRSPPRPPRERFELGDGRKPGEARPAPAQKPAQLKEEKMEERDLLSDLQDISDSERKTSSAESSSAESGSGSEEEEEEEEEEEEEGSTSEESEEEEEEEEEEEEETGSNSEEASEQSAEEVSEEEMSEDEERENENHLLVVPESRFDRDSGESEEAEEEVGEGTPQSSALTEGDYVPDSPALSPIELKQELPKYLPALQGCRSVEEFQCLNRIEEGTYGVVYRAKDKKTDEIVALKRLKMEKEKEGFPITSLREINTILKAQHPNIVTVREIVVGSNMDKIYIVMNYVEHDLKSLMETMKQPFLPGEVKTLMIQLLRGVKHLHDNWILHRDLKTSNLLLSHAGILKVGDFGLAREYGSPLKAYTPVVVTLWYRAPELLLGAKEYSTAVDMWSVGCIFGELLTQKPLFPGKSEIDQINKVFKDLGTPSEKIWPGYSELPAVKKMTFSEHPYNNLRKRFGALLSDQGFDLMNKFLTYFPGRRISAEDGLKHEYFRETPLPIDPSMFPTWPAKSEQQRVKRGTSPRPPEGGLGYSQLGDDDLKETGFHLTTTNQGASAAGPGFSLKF
Sequence of UniProt Q8N4Q1 (Q8N4Q1 whole entry, looked up): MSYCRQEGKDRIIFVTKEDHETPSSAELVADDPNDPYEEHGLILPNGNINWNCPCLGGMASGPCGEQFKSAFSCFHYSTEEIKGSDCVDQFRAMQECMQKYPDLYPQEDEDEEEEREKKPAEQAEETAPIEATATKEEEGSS
Sequence of UniProt Q8IWX8 (Q8IWX8 whole entry, looked up): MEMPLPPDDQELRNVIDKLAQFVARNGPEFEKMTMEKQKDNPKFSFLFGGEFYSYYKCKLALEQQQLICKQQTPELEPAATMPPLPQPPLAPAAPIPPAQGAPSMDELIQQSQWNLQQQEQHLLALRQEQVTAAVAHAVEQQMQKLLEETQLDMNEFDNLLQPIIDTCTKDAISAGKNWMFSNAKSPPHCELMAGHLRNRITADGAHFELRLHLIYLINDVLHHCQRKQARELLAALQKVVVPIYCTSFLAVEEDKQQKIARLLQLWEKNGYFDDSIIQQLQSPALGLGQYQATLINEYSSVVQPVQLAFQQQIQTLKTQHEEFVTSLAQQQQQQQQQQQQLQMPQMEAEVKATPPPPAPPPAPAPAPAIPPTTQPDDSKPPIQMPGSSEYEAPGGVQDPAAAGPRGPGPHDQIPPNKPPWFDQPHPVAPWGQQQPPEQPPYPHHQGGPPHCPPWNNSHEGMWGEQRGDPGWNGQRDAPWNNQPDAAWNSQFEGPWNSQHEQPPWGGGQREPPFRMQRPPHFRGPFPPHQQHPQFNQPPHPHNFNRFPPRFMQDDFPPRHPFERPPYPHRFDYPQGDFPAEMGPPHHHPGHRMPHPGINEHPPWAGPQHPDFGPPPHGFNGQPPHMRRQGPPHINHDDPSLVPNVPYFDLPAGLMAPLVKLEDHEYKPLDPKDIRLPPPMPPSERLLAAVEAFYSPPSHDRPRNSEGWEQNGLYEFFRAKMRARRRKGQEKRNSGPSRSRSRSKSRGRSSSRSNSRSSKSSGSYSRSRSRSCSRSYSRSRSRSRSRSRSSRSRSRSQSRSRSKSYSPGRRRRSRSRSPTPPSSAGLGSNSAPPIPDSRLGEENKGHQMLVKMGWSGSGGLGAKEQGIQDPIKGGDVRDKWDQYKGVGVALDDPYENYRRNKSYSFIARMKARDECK
Sequence of UniProt A6NHX0 (A6NHX0 whole entry, looked up): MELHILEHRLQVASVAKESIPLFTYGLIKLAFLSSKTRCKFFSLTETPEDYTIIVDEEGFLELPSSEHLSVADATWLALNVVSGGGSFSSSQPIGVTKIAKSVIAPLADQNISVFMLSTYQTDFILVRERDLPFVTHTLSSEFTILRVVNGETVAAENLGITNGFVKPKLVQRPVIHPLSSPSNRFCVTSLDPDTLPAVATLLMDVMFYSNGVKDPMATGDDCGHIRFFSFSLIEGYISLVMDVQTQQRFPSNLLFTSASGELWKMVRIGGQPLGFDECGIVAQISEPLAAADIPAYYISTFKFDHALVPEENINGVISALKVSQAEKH
Sequence of UniProt P20674 (P20674 whole entry, looked up): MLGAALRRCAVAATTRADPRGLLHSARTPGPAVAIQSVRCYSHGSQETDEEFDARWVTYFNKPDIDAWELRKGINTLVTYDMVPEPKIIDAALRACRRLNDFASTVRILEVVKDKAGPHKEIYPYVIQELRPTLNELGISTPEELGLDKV

Row | Target | log2 fold change (bafetinib) | log2 fold change [1] | log2 fold change (nilotinib) | log2 fold change [2] | log2 fold change (dasatinib) | log2 fold change [3] | log2 fold change [4] | log2 fold change [5] | log2 fold change (tipifarnib) | log2 fold change (mubritinib) | log2 fold change [6] | log2 fold change [7] | log2 fold change [8] | log2 fold change [9] | log2 fold change (entinostat) | log2 fold change (vorinostat) | log2 fold change (citarinostat) | log2 fold change (silmitasertib) | log2 fold change [10] | log2 fold change [11]
1 | CASTOR2 (UniProt A6NHX0) | -0.063 | 0.019 | 0.011 | 0.02 | -0.024 | -0.039 | -0.019 | -0.032 | -0.311 | -0.032 | 0.076 | 0.113 | -0.034 | 0.06 | -0.072 | 0.056 | 0.04 | -0.03 | -0.005 | 0.076
2 | CHERP (UniProt Q8IWX8) | 0.057 | 0.092 | -0.13 | -0.353 | -0.086 | 0.011 | 0.011 | 0.025 | 0.005 | -0.07 | 0.015 | -0.054 | -0.096 | -0.095 | 0.129 | 0.099 | -0.001 | 0.03 | -0.121 | -0.042
3 | CHCHD4 isoform 2 (UniProt Q8N4Q1) | 0 | 0.764 (active) | -0.054 | -0.015 | -0.121 | -0.039 | -0.185 | -0.059 | -0.208 | 0 | 0.335 | 0.06 | -0.007 | 0.084 | 0.339 | 0.442 | -0.013 | 0.038 | 0.123 | 0.027
4 | C19orf53 (UniProt Q9UNZ5) | 0.271 | 0.034 | 0.029 | 0.139 | 0.222 | 0.023 | -0.207 | -0.083 | 0.165 | -0.13 | 0.136 | 0.061 | 0.279 | 0.177 | -0.026 | -0.051 | -0.105 | 0.123 | 0.214 | -0.155
5 | COX5A (UniProt P20674) | -0.079 | -0.003 | 0.067 | -0.023 | 0.06 | -0.067 | 0.109 | 0.422 (active) | 0.103 | 0.021 | 0.019 | 0.103 | 0.117 | 0.024 | 0.024 | -0.078 | -0.041 | -0.055 | -0.228 | -0.046
6 | CLUH, A0A494C0R8 | 0.016 | -0.445 | 0.264 | 0.015 | -0.051 | 0 | -0.018 | 0.532 (active) | 0.145 | 0.072 | 0.031 | 0.031 | -0.003 | -0.062 | 0.09 | 0.195 | -0.026 | 0.046 | 0.118 | -0.08
7 | CDK11B (UniProt P21127) | 0.027 | -0.009 | 0.106 | -0.038 | 0.014 | -0.036 | 0.007 | 0.228 | 0.104 | 0.085 | -0.114 | -0.012 | 0.031 | 0.006 | -0.111 | 0.064 | -0.047 | -0.061 | 0.072 | -0.301
8 | CSK (UniProt P41240) | 0.088 | 0.019 | 0.126 | -0.001 | 0.137 | 0.017 | 0.019 | -0.031 | -0.129 | 0.107 | 0.318 (active) | -0.084 | -0.156 | -0.083 | 0.006 | 0.023 | 0.03 | 0.046 | -0.048 | -0.014
9 | CDAN1 (UniProt Q8IWY9) | -0.012 | -0.014 | 0.064 | -0.195 | -0.582 (active) | -0.017 | -0.023 | 0.008 | 0.011 | 0.056 | -0.033 | -0.042 | -0.192 | -0.091 | 0.051 | 0.022 | -0.011 | 0.095 | 0.036 | -0.018
10 | CDK9 isoform 2 (UniProt P50750) | 0.039 | 0.108 | -0.045 | -0.059 | -0.011 | 0.22 | -0.091 | -0.013 | 0.068 | -0.067 | -0.05 | -0.038 | -0.057 | 0.22 | 0.005 | 0.102 | -0.002 | -0.015 | 0.152 | -0.084
11 | CLPX (UniProt O76031) | 0.008 | -0.074 | -0.006 | 0.042 | 0.006 | -0.019 | -0.012 | 0.032 | 0.052 | -0.048 | 0.01 | 0.011 | -0.031 | -0.01 | -0.019 | 0.007 | 0.011 | 0.022 | 0.058 | -0.05
12 | CDC37L1 (UniProt Q7L3B6) | -0.215 | 0.027 | -0.026 | -0.167 | -0.088 | 0.022 | 0.018 | 0.121 | 0.034 | 0.172 | -0.061 | -0.074 | 0.018 | 0.033 | -0.011 | -0.017 | -0.064 | 0.07 | -0.022 | -0.102
13 | CDK16 isoform 2 (UniProt Q00536) | 0.038 | -0.047 | 0.013 | 0.619 (active) | 0 | 0.679 (active) | -0.014 | 0.013 | -0.072 | 0.035 | -0.07 | -0.091 | -0.104 | -0.061 | -0.041 | -0.044 | 0.061 | 0.201 | 0.845 (active) | -0.006
14 | CCDC59 (UniProt Q9P031) | 0.117 | -0.041 | 0.032 | 0.048 | 0.037 | 0.028 | -0.277 | -0.13 | 0.09 | -0.056 | -0.033 | 0.122 | 0.166 | 0.139 | -0.149 | -0.099 | -0.178 | 0.154 | 0.21 | 0.07
15 | CPT1A (UniProt P50416) | 0.171 | 0.006 | 0.058 | 0.021 | -0.042 | -0.107 | -0.024 | -0.036 | 0.187 | -0.05 | -0.068 | -0.012 | 0.117 | -0.001 | -0.005 | -0.017 | 0.053 | 0.037 | -0.014 | 0.071
16 | CASC3 (UniProt O15234) | -0.064 | -0.069 | -0.064 | 0.481 (active) | 0.031 | 0.511 (active) | -0.079 | -0.069 | 0.004 | 0.084 | 0.015 | 0.238 | -0.01 | 0.001 | -0.039 | -0.072 | 0 | 0.054 | 0.24 | -0.133
